16 compounds from PubChem BioAssay (EPA / NIEHS) can be followed below.

The structures appear in SMILES notation. Activity calls are given as the source filed them. How the source made its calls: active means hit-call score of the fitted dose curve at least 0.9, where 1 is the maximum; inconclusive means response in the unintended direction; inactive means score below 0.9.

A short description of the assay: Tanguay_ZF_120hpf_MORT_legacy: (Legacy) Oregon State University Tanguay Lab 120 Hour Post-fertilization zebrafish Assay for Mortality (AID 2283633). As for the experimental part: Tanguay_ZF_120hpf_legacy is a whole embryo, multiplexed endpoint assay using zebrafish larvae exposed for 120 hours post fertilization on a 96-well plate.Tanguay_ZF_120hpf_MORT_legacy is one of one assay component(s) measured or calculated from the Tanguay_ZF_120hpf_legacy assay. It is designed to make measurements of embryonic mortality as detected with brightfield microscopy of developing zebrafish embryos.Data from the assay component Tanguay_ZF_120hpf_MORT_legacy was analyzed into 1 assay endpoints. This assay endpoint, Tanguay_ZF_120hpf_MORT_legacy, was analyzed in the positive analysis fitting direction relative to DMSO as the negative control and baseline of activity. Using a type of viability reporter, gain-of-signal activity can be used to understand changes in developmentals as they relate to the whole embryo. To generalize the intended target to other relatable targets, this assay endpoint is annotated to the embryonic mortality intended target family, where the subfamily is embryonic mortality.
Zebrafish husbandry: Tropical 5D wild-type adult zebrafish were housed in at an approximate density of 1000 per 100 gallon tank at the Sinnhuber Aquatic Research Laboratory, Oregon State University, Corvallis, OR. Each tank was kept at standard laboratory conditions of 28C on a 14-h light/10-h dark photoperiod in fish water consisting of reverse osmosis water supplemented with a commercially available salt (Instant Ocean). Spawning funnels were placed into the tanks the night prior, and embryos were collected and staged. To increase bioavailability, the chorion was enzymatically removed using pronase (63.6mg/ml, >/= 3.5U/mg, Sigma-Aldrich: P5147) at 4 hours post fertilization (hpf) using a custom automated dechorionator.Chemical exposures: Six hpf dechorionated embryos were placed 1 embryo per well in a 96-well plate prefilled with 90 ul of EM using automated embryo placement systems (AEPS). Ten microliters of each row of dilution plate 2 was added to 2 exposure plates. The final DMSO concentration used was 0.64% (vol/vol). Thirty-two embryos were also exposed to 5uM trimethyltin chloride (positive control). Plates were sealed to prevent evaporation and foil covered to reduce light exposure and kept in a 28C incubator. Embryos were statically exposed until 120 hpf. At 24 hpf, embryos were assessed for photomotor response using a custom photomotor response analysis tool (PRAT) and for developmental toxicity endpoints (MO24: mortality at 24 hpf, DP: developmental progression, SM: spontaneous movement, and NC: notochord distortion). At 120 hpf, locomotor activity was measured using Viewpoint Zebralab and assessed for 18 endpoints. Zebrafish acquisition and analysis program (ZAAP), a custom program designed to inventory, acquire, and manage zebrafish data, was used to collect developmental endpoints as either present or absent (i.e., binary responses were recorded). If mortality occurred for an embryo (at either 24 or 120 hpf), the non-mortality endpoints were not measured.
`CCCCCCCCCCCCCCC`: the result was inactive.

For `CCCCC(CC)C(=O)O` (stereo unspecified), the result was inactive.

`CCCCC=O`: the compound was called inactive.

Turning to `O=C(CCCN1CCC(O)(c2ccc(Cl)cc2)CC1)c1ccc(F)cc1`, the outcome was inactive.

Turning to `CC(=O)Nc1ccc(O)cc1`, the result was inactive.

With `CN(Cc1cnc2nc(N)nc(N)c2n1)c1ccc(C(=O)N[C@@H](CCC(=O)O)C(=O)O)cc1`, the call was inactive.

Turning to `OCC(CO)(CBr)CBr`, the result was inactive.

As to `N=C(N)c1ccc(OCCCCCOc2ccc(C(=N)N)cc2)cc1`, the outcome was inactive.

As for `CN(C)CCOC(c1ccccc1)c1ccccc1`, the result was inactive.

As to `Cc1[nH]nc2c1N=C(c1ccccc1Cl)c1cc([N+](=O)[O-])ccc1N2`, the compound was called inactive.

For the compound `CCCCc1oc2ccccc2c1C(=O)c1cc(I)c(OCCN(CC)CC)c(I)c1`, the compound was called inactive.

As to `O=C1NS(=O)(=O)c2ccccc21`, the result was inactive.

Take `CCC(C)c1ccccc1O` (stereo unspecified): the call was inactive.

With `O=C(c1ccccc1)c1ccccc1`, the result was inactive.

On to `CS(=O)(=O)c1ccc([C@@H](CC2CCCC2)C(=O)Nc2cnccn2)cc1Cl`, for which the compound was classed as inactive.

`CCCCCCCCCCCCOS(=O)(=O)O`: the compound was classed as inactive.
